About 50 (4%) of roughly 1,400 compounds were called active.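 Rule for the calls: active = fitted curve reaches 30% CPE protection at or below the top valid dose, with every test run called active; inconclusive = test runs disagree, some active and some not; inactive = every test run inactive, including effects in the wrong direction.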 Only a sample is shown. Entries with a potency or affinity are not part of this list.

Among the data in PubChem BioAssay AID687031 (Broad Institute, 2013) are outcome values, retold here.

The test can be described thus: antiviral rescue of DENV2-infected BHK-21 cells – cell-based, ATP luminescence, cherry-pick, dose response (AID 687031). The following applies: BHK-21 DENV2 CPE protection, 5 d; series mostly up to 19.5 µM.
As to `COc1ccc(C(CCN2CCOCC2)c2c(OC)cc(OC)c3c(C)cc(=O)oc23)cc1` (stereo not drawn), the compound was called inactive.

Consider `CN1C[C@@H]2[C@@H]3C(=O)N(Cc4ccccc4)C(=O)[C@@H]3[C@](C)(C1=O)N2C(=O)c1ccc(C(C)(C)C)cc1`, for which the compound was classed as inactive.

Take `Cc1ccc(S(=O)(=O)N2CCN(C(=O)COC(=O)Cc3ccc(Cl)cc3)CC2)c(C)c1`: the compound was classed as inactive.

Take `O=C(c1ccccc1Cc1ccccc1)N1CCN(S(=O)(=O)c2ccccc2)CC1`: the compound was called inactive.

Take `O=C1[C@@H](Oc2ccccc2)[C@@H](c2ccncc2)N1c1ccncc1`: the compound was called inactive.

On to `Cc1ccc2ccc(C(Nc3ccccc3)c3ccccc3)c(O)c2n1` (stereo not drawn), for which the result was inactive.

On to `Cc1ccc(CNC(=O)C2CCC(=O)N(CCc3ccccn3)C2)s1` (stereo not drawn), for which the call was inactive.

With `Cc1cccc(N2CCN(C(C(=O)NCc3ccccc3)c3ccc(F)cc3)CC2)c1C` (stereo not drawn), the compound was called inactive.

Take `CC1(C)CC(=O)N(CC(=O)O)c2ccccc2S1(=O)=O`: the result was inactive.

Regarding `CCNC(=O)C[C@H]1CC[C@@H]2[C@H](COC[C@H](O)CN2Cc2ccc(Cl)c(Cl)c2)O1`, the outcome was inactive.

Take `Cc1noc(C)c1S(=O)(=O)Nc1ccc2c(c1)C(=O)N([C@H](C)CO)C[C@H](C)[C@H](CN(C)C(=O)Nc1ccccc1)OCCCC[C@@H](C)O2`: the call was inactive.

With `Cc1noc(C)c1S(=O)(=O)Nc1ccc2c(c1)C(=O)N([C@@H](C)CO)C[C@@H](C)[C@@H](CN(C)C(=O)Nc1ccccc1)OCCCC[C@@H](C)O2`, the compound was classed as inactive.

As to `CNc1cc(-c2ccc(O)cc2C)ncn1`, the result was inactive.

For the compound `O=C(C1CCOCC1)N1CC[C@@H]2[C@H]1c1cc(-c3cccc(F)c3)ccc1N[C@@H]2CO`, the result was inactive.

For `O=C(C1CC1)N1CC[C@@H]2[C@H]1c1cc(-c3ccc(F)cc3)ccc1N[C@@H]2CO`, the compound was classed as inactive.

As to `Cc1ccc(S(=O)(=O)c2nnn3c2nc(N2CCOCC2)c2ccccc23)cc1C`, the compound was classed as inactive.

With `CCCN(CC(=O)Nc1ccccc1C)C(=O)C1CCN(S(=O)(=O)c2ccc(C)c(C)c2)CC1`, the compound was called inactive.

In the case of `O=C(NCc1ccccn1)C(=O)NCC1OCCN1S(=O)(=O)c1ccc(Br)cc1` (stereo not drawn), the compound was called inactive.

Take `CCC(C)(C)C1CCc2[nH]nc(C(=O)NCc3ccccn3)c2C1` (stereo not drawn): the call was inactive.

As to `COc1ccc(CN(C)C[C@H]2OCCCC[C@@H](C)Oc3ccc(NC(=O)NC(C)C)cc3C(=O)N([C@H](C)CO)C[C@H]2C)cc1`, the outcome was inactive.

Consider `CN1c2ccc(-c3cccc(F)c3)cc2[C@H]2[C@H](CCN2C(=O)Cc2cccnc2)[C@H]1CO`, for which the call was inactive.

For `CC(C)NC(=O)N1C[C@H]2[C@@H](c3ccccc31)[C@@H](CO)N2C(=O)c1ccccn1`, the result was inactive.

In the case of `O=C(C1CCOCC1)N1C[C@@H]2[C@H](c3ccccc31)[C@H](CO)N2C(=O)c1ccccc1`, the compound was called inactive.
